Compound activity deposited in PubChem by several laboratories.
DAX1 inh-1 – inhibits human nuclear receptor DAX1; P51843; HEK293 Gal4-DAX1 luciferase reporter, luminescence; inhibition, % at 6.75 µM; hit rate 0.99% among 340,000;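 active means inhibition above the mean over all tested compounds plus 3 SD, cut at about 4.2% in these data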;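 further: inhibition shows as a rise in luminescence from relieved DAX1 repression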
Target sequence (P51843 207-470 limits assumed): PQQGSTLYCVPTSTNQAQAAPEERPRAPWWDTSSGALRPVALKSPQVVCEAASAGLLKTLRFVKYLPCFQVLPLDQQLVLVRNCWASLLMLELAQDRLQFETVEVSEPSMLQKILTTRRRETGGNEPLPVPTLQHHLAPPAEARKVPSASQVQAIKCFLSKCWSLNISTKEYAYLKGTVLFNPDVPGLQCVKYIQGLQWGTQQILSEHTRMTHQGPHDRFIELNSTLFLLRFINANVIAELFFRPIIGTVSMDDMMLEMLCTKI
hcDAF-12 act – activates DAF-12 receptor from parasite H. contortus | activation, % at 6.8 µM | HEK293 hcDAF-12 lit1-tk-luc reporter, luminescence; 0% DMSO, 100% Δ7-dafachronic acid | hit rate 1.4% among 370,000;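 active means activation above the mean of all tested compounds plus 3 SD, cut at about 5.5% in these data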
PolyA inh – yeast polyadenylation inhibition. AID 1875. hit rate 0.02% among 300,000. S. cerevisiae SKY197-pL101 polyadenylation reporter, beta-gal luminescence; efflux-impaired pdr1/pdr3 knockout yeast; score 100 = 6 SD above DMSO. activity score, % at 12 µM;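 active means lowest replicate activity score at least 50, where 100 means six control SD above control mean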;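 further: yeast exposed to compound for 9 h at 30 °C; higher score means more reporter readthrough which indicates perturbed polyadenylation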
DAX1 inh-2 – inhibitors of DAX1 repression of SF-1 activated StAR promoter. hit rate 1.1% among 370,000. inhibition, % at 6.8 µM. HEK293T StAR-luciferase reporter, SF-1/DAX-1 repression relief. AID 652010;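 active means inhibition above the mean over all tested compounds plus 3 SD, cut at about 3.6% in these data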;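 further: higher inhibition means more luminescence from relief of DAX-1 repression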
hgDAF12 agonist – agonists of H. glycines DAF-12 nuclear receptor; hit rate 1.8% among 370,000; AID 687014; activation, % at 6.8 µM; HEK293 GAL4-hgDAF12 UAS-luciferase reporter, agonist luminescence; normalized to butyrate control;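 active means activation above a cutoff set at the mean of all screened compounds plus 3 SD, cut at about 10% in these data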
ssDAF12 agonist – S. stercoralis DAF-12 activation, primary screen; HEK293 ssDAF-12/GRIP1 lit1-tk-luc reporter, luminescence; % of 3 µM dafachronic acid response; activation, % at 6.8 µM; hit rate 1% among 370,000; AID 652126;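 active means activation above the mean over all tested compounds plus 3 SD, cut at about 0.9% in these data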
DAX1 conf – confirmation of human DAX1 (NR0B1) inhibitors. shares compounds with DAX1 inh-2. HEK293T StAR-promoter luciferase reporter, SF-1/DAX-1 repression. inhibition, % at 6.8 µM. hit rate 87% among 2,400. AID 652134;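 active means inhibition above the average of every tested compound plus 3 SD, cut at about 3.8% in these data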;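 further: active compounds raise luminescence by relieving repression of the StAR reporter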
SF1 mutant ctr – nonselective inhibitor or artifact in SF-1 mutant DAX1 counter-screen; HEK293 StAR-luciferase, SF-1 AF2 mutant, luminescence; inhibition, % at 6.8 µM; hit rate 78% among 2,400; AID 652136; shares compounds with DAX1 inh-2;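 active means inhibition above the mean of all tested compounds plus 3 SD, cut at about 3% in these data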
LXR ag – activates human LXR-beta, counter-screen for hcDAF-12 agonists | shares compounds with hcDAF-12 act | HEK293 Gal4-LXR tk-luc reporter, luminescence, 24 h; normalized: DMSO 0%, positive control 100% | activation, % at 6.8 µM | AID 743027 | 3,400 tested, under 10 active;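 active means mean percent activation of the reporter above a cutoff set as the average over tested compounds plus their standard deviation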
Target sequence (P55055 whole entry, looked up, the tested form may be a part): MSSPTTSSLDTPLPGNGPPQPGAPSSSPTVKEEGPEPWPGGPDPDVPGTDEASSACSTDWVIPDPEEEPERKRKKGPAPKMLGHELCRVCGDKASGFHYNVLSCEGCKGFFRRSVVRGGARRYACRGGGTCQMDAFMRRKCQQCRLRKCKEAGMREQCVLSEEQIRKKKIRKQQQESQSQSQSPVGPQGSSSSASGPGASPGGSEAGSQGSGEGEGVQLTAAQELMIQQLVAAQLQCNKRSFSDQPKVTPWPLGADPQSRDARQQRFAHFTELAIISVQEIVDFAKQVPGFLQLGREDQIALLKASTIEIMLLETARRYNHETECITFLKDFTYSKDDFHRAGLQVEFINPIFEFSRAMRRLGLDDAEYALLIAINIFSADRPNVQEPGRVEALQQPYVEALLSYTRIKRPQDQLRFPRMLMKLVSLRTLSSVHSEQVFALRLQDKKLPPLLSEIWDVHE
hcDAF12 ag – confirmation of H. contortus DAF-12 agonists | shares compounds with hcDAF-12 act | HEK293 hcDAF-12 lit1-tk-luc reporter, luminescence; % of Δ7-dafachronic acid response | activation, % at 6.8 µM | hit rate 61% among 3,400 | AID 743032;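 active means mean activation across triplicate tests above the threshold derived from the earlier primary screen, cut at about 5.5% in these data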
hgDAF12 conf – confirmation of H. glycines DAF-12 agonists; shares compounds with hgDAF12 agonist; HEK293 GAL4-hgDAF12 luciferase reporter, agonist mode; percent of butyrate response; hit rate 80% among 3,300; activation, % at 6.8 µM;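 active means mean activation over triplicate wells above the hit cutoff derived from the earlier primary screen, cut at about 11% in these data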
LXR ag 2 – LXR-beta agonism as DAF-12 counter-screen | shares compounds with hgDAF12 agonist | HEK293 Gal4-LXR luciferase reporter, 24 h | activation, % at 6.8 µM | 3,300 tested, under 10 active;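 active means mean activation of the triplicate above a set limit carried over from the primary screen, none filed active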
Large screens that a line does not name were inactive (follow-up assays come after a bar, where shown). An excerpt weighted towards active compounds, which were near 4.1% of everything screened.

O=C(O)C(=O)/C(=C\c1cccc2ccccc12)c1ccc2ccccc2n1	none
COc1cc(SC)ccc1C(=O)Nc1ccc2c(c1)OCO2	DAX1 inh-1 9.4, hcDAF-12 act 8.9, DAX1 inh-2 7.8, hgDAF12 agonist 20, ssDAF12 agonist 1.4 | DAX1 conf 9.7 | SF1 mutant ctr 6.2 | LXR ag inactive | hcDAF12 ag 6.3 | hgDAF12 conf 16 | LXR ag 2 inactive
CC(=O)c1ccc2c(c1)N(Cc1ccccc1Cl)C(=O)C(C)S2 (centres undefined)	none (no result: DAX1 inh-1, PolyA inh)
Cc1nnc(NC(=O)c2oc3ccccc3c2C)s1	hcDAF-12 act 11, DAX1 inh-2 8.9, hgDAF12 agonist 15, ssDAF12 agonist 1.4 | DAX1 conf 10.0 | SF1 mutant ctr 9.5 | LXR ag inactive | hcDAF12 ag 12 | hgDAF12 conf 10 | LXR ag 2 inactive
Cc1cc(C)nc(NC(=O)c2ccc3c(c2)OCO3)c1	none (no result: DAX1 inh-1, hcDAF-12 act, DAX1 inh-2, hgDAF12 agonist, ssDAF12 agonist)
COC(=O)c1cccc(OC[C@@H](O)CN2CCC(C(O)(c3ccccc3)c3ccccc3)CC2)c1	none (no result: DAX1 inh-1, PolyA inh)
CC(=O)Nc1nc2ccccc2[nH]1	none
CCS(=O)(=O)Nc1cc(-c2nc3cccnc3s2)ccc1C	hcDAF-12 act 8.3, DAX1 inh-2 6.4, hgDAF12 agonist 22 | DAX1 conf 8.9 | SF1 mutant ctr 7.7 | LXR ag inactive | hcDAF12 ag 5.6 | hgDAF12 conf 16 | LXR ag 2 inactive
COc1ccc(/C=C2\CCC(C3CCCC3)C2=O)cc1 (centres undefined)	none
C/C(=N\NC(=O)c1ccc2ccccc2c1)c1cccs1	DAX1 inh-2 9.8, hgDAF12 agonist 13 (no result: PolyA inh) | DAX1 conf 7.5 | SF1 mutant ctr 5.0 | hgDAF12 conf 21 | LXR ag 2 inactive
Brc1ccc(-c2cn3nc4c(nc3n2)CCCC4)cc1	hcDAF-12 act 12, DAX1 inh-2 4.9, hgDAF12 agonist 14 | DAX1 conf 6.8 | SF1 mutant ctr 3.2 | LXR ag inactive | hcDAF12 ag 8.2 | hgDAF12 conf 14 | LXR ag 2 inactive
Cc1cc(C(=O)Nc2ccc(Br)cn2)sc1C	hcDAF-12 act 5.8, DAX1 inh-2 6.3, hgDAF12 agonist 14 (no result: PolyA inh) | DAX1 conf 13 | SF1 mutant ctr 8.6 | hgDAF12 conf 18 | LXR ag 2 inactive
Cc1ccc(OCC(=O)NNC(=O)c2cccnc2)cc1C	none
C/C(=N\NC(=O)c1ccoc1C)c1cccnc1	DAX1 inh-2 5.5, hgDAF12 agonist 14 | DAX1 conf inactive | SF1 mutant ctr inactive | hgDAF12 conf inactive | LXR ag 2 inactive
Cc1ccn2cc(-c3cccc(NC(=O)CCC(=O)O)c3)nc2c1	none
CN1OC[C@@H]2CN[C@H](c3ccc(-c4cccc(F)c4)cc3)C[C@@H]21	DAX1 inh-2 6.2, hgDAF12 agonist 13 (no result: PolyA inh) | DAX1 conf 6.3 | SF1 mutant ctr inactive | hgDAF12 conf inactive | LXR ag 2 inactive
Cc1sc2nc(SCC(=O)c3ccc(O)c(O)c3)n(C)c(=O)c2c1C	none (no result: DAX1 inh-1, PolyA inh)
CN(C)c1ccc(N=Nc2ccc3ncccc3c2)cc1	DAX1 inh-1 5.8, hcDAF-12 act 6.0, DAX1 inh-2 9.3, hgDAF12 agonist 20, ssDAF12 agonist 1.5 (no result: PolyA inh) | DAX1 conf 22 | SF1 mutant ctr 7.3 | hgDAF12 conf 21 | LXR ag 2 inactive
C(=N\Nc1nc2ccccc2s1)/c1ccc2c(c1)OCO2	hcDAF-12 act 17, DAX1 inh-2 8.2, hgDAF12 agonist 17, ssDAF12 agonist 4.5 | DAX1 conf 19 | SF1 mutant ctr 12 | LXR ag inactive | hcDAF12 ag 9.6 | hgDAF12 conf 24 | LXR ag 2 inactive
CCOC(=O)N1C(=O)C[C@](Sc2ccc(OC)cc2)(C(=O)N2CCCC2)[C@H]1c1ccc(OC)cc1	none (no result: DAX1 inh-1, PolyA inh)
c1ccc(-n2ncc3c(NCCN4CCOCC4)ncnc32)cc1	none
Cc1c(Cl)ccc2sc(NC(=O)c3ccco3)nc12	hcDAF-12 act 10, DAX1 inh-2 6.0, hgDAF12 agonist 21, ssDAF12 agonist 1.2 | DAX1 conf 12 | SF1 mutant ctr 8.7 | LXR ag inactive | hcDAF12 ag 9.9 | hgDAF12 conf 21 | LXR ag 2 inactive
Cc1cc(C)n2cc(COc3ccc4ccccc4c3)nc2n1	hcDAF-12 act 8.0, DAX1 inh-2 6.3, hgDAF12 agonist 17 | DAX1 conf 15 | SF1 mutant ctr 8.8 | LXR ag inactive | hcDAF12 ag inactive | hgDAF12 conf 17 | LXR ag 2 inactive
CC(=O)Nc1ccc(NC(=O)C(C)OC(=O)c2ccc(S(=O)(=O)N3CCCCCC3)cc2)cc1 (centres undefined)	none (no result: PolyA inh)
CCOC(=O)N1CCN(C(=O)c2cc3c(s2)-c2c(C)cccc2OC3)CC1	none
NC(=O)C1CC(=O)N(c2ccc(OCc3ccc(Cl)c(Cl)c3)cc2)C1 (centres undefined)	DAX1 inh-1 4.5, hcDAF-12 act 5.8, DAX1 inh-2 10, hgDAF12 agonist 25 (no result: PolyA inh) | DAX1 conf 15 | SF1 mutant ctr 9.3 | hgDAF12 conf 16 | LXR ag 2 inactive
Cc1nc2nc(-c3ccccc3)cn2nc1C	hcDAF-12 act 6.2, DAX1 inh-2 4.8, hgDAF12 agonist 14 | DAX1 conf 11 | SF1 mutant ctr 5.1 | hgDAF12 conf 12 | LXR ag 2 inactive
COc1ccc(N(CC(=O)NCCc2ccccc2)C(=O)CCC(=O)Nc2ccccn2)cc1	none
Cn1nnc2cc(NC(=O)Nc3ccccc3F)ccc21	DAX1 inh-2 7.4, hgDAF12 agonist 15 (no result: PolyA inh) | DAX1 conf 9.8 | SF1 mutant ctr 4.4 | hgDAF12 conf 14 | LXR ag 2 inactive
Cc1ccn2c(c1)nc(=S)n2C(=O)c1ccccc1	DAX1 inh-1 4.5, hcDAF-12 act 6.7, DAX1 inh-2 6.5, hgDAF12 agonist 15 | DAX1 conf 8.0 | SF1 mutant ctr inactive | LXR ag inactive | hcDAF12 ag 12 | hgDAF12 conf 11 | LXR ag 2 inactive
